Inconclusive results are not listed. Where a call stands in place of a potency, no number is given. Active and inactive are the calls of the source. Calls follow the shape of the dose curve; as a rule, active = well fitted activation curve with a large enough effect in the repeat runs; inconclusive = weak or mixed curves, or effect the other way; inactive = no such curve, though single readings can be large or run the other way.
assay: qHTS assay to identify small molecule agonists of the estrogen related receptor signaling pathway with the pleiotropic PPARgamma coactivator (PGC) from Tox21 10K library (AID 1224842); conditions: PGC/ERR reporter cell line, luciferase ONE-Glo, 18 h; series mostly up to 92.4 µM; also: nearly all actives have a fitted effect of over 15% in size
Source text: National Center for Advancing Translational Sciences [NCATS] NIH Chemical Genomics Center [NCGC] U.S. Environmental Protection Agency [EPA] National Institutes of Environmental Health Sciences [NIEHS] National Toxicology Program [NTP] Assay overview: Estrogen related receptors (ERRs), the first orphan nuclear receptors discovered, play an important role in the control of cellular energy metabolism. ERRs are required for high-energy production in response to the environmental challenges. The pleiotropic PPARgamma coactivator (PGC) is a major partner of ERR and a key regulator in energy homeostasis. Together they have been implicated in the etiology of metabolic disorders such as Type 2 diabetes and metabolic syndrome. ERR-alpha was also identified as an adverse marker for breast cancer progression; ERR-alpha-positive tumors have a poor prognosis. To screen and to identify environmental compounds that perturb the PGC/ERR signaling pathways could provide valuable information for potential therapeutic or preventive measures in the treatment of metabolic disease. For identifying PGC/ERR agonists, PGC/ERR cell line (provided by NTP) has been used to screen Tox21 10K library.
Assay Protocol Summary: The PGC/ERR cells were dispensed at 2,000 cells/5 ul/well in 1536-well white plates using a Multidrop dispenser. After the assay plates were incubated at a 37 C/5% CO2 incubator for 6 hours, 23 nL of compounds dissolved in DMSO, positive and negative controls or DMSO only was transferred to the assay plate by a pin tool. The plates were incubated at 37 C for 18 hours. 4 ul/well of One-Glo reagent was added into the assay plates using a Flying Reagent Dispenser. After 30-minute incubation at room temperature, the luminescence intensity in the plates was measured using a ViewLux plate reader.
Potency is read from the fitted curve at half-maximal effect.

Structure (SMILES) | Potency | activation
NC(N)=NN=C(/C=C/c1ccc([N+](=O)[O-])o1)/C=C/c1ccc([N+](=O)[O-])o1 | inactive | –
Nc1nc(CC(=O)O)cs1 | inactive | –
O=C(O)Cc1sc(-c2ccccc2)nc1-c1ccc(Cl)cc1 | inactive | –
CCN(CC)CCOc1ccc2c(c1)C(=O)c1cc(OCCN(CC)CC)ccc1-2 | inactive | –
OCC1CC2CC1C1CCC(CO)C21 (stereo not given) | inactive | –
O=CNc1ccccc1 | inactive | –
CN1CCN(C2=Nc3ccccc3Sc3ccc(Cl)cc32)CC1 | inactive | –
OC(CCN1CCCCC1)(c1ccccc1)C1CCCCC1 (stereo not given) | inactive | –
CCCCCC(CO)CCC (stereo not given) | inactive | –
CC/C(=C\C(=N/O)C(N)=O)C(C)[N+](=O)[O-] (stereo not given) | inactive | –
CC(=O)[C@@]1(O)CC[C@H]2[C@@H]3C[C@H](C)C4=CC(=O)CC[C@]4(C)[C@H]3CC[C@@]21C | inactive | –
CCCCC(CC)COCCCN (stereo not given) | inactive | –
CCCCCCCCCO | inactive | –
O=C1[C@H](CC[C@H](O)c2ccc(F)cc2)[C@@H](c2ccc(O)cc2)N1c1ccc(F)cc1 | inactive | –
O=C(O)Cc1cc(I)c(Oc2ccc(O)c(I)c2)c(I)c1 | inactive | –
NC[C@H]1O[C@H](O[C@H]2[C@H](O)[C@@H](O[C@H]3O[C@H](CO)[C@@H](O)[C@H](N)[C@H]3O)[C@H](N)C[C@@H]2N)[C@H](O)[C@@H](O)[C@@H]1O | – | 1.17% [at 8.39 µM] (inactive)
NC(N)=N/N=C/c1c(Cl)cccc1Cl | inactive | –
CN(C(=O)CCCOc1ccc2[nH]c(=O)ccc2c1)C1CCCCC1 | inactive | –
COc1cc(C(C)(C)C)c(O)c(C(C)(C)C)c1 | inactive | –
CCN(CC)C(C)=O | inactive | –

Structure (SMILES) | Potency | activation
CCCCCCCCN(C)C | inactive | –
C=CC[N+]1([C@H]2C[C@H]3[C@@H]4CC[C@H]5C[C@H](OC(C)=O)[C@@H](N6CCCCC6)C[C@]5(C)[C@H]4CC[C@]3(C)[C@H]2OC(=O)CC)CCCCC1 | inactive | –
CC(C)NCC(O)c1cc(O)cc(O)c1 (stereo not given) | inactive | –
CCCCCCCCC(CO)CCCCCC (stereo not given) | inactive | –
C=C(C)C(=O)OCCOc1ccccc1 | inactive | –
CN(C)CCCOc1nn(Cc2ccccc2)c2ccccc12 | inactive | –
O=S1(=O)c2cccc3cccc(c23)N1CCCN1CCN(c2ccc(F)cc2)CC1 | inactive | –
C#CCOC(=O)[C@@H](C)Oc1ccc(Oc2ncc(Cl)cc2F)cc1 | inactive | –
CN1CCC(=C2c3ccccc3CCc3sccc32)CC1 | inactive | –
O=C1c2cccc(O)c2C(=O)c2c(O)cc(CO)cc21 | inactive | –
Cc1occc1S | inactive | –
CCOc1ccc(NC(=O)CC(C)=O)cc1 | inactive | –
Cl/C(=C\n1cncn1)c1ccc(Cl)cc1Cl | inactive | –
O=C(CC(=O)c1ccccc1)c1ccccc1 | 29.3 µM (active) | –
CCCC[C@H]1CN(CC2CCOCC2)C(=O)OC12CCN(C1(C)CCN(C(=O)c3c(C)ncnc3C)CC1)CC2 | inactive | –
Cc1cc(NC(=O)C(=O)O)cc(C)c1Oc1ccc(O)c2c1CCC2 | inactive | –
CN1CCC(=C2c3ccccc3C=Cc3ccccc32)CC1 | inactive | –
CC(C)(C)c1cc(O)c(C(C)(C)C)cc1O | inactive | –
C=Cc1c(C)c2cc3[nH]c(cc4nc(cc5nc(cc1[nH]2)C(C)=C5CCC(=O)O)C(CCC(=O)O)=C4C)c(C)c3C=C | inactive | –
Oc1ccc(O)c2c(O)cccc12 | inactive | –
